The sequences below were run against MMP20 (assay: pooled miR-30 sensor sort-seq; sequence = guide strand). Conditions: shRNA.
Sequence TTCCTTATCATGGAATTGCTTC has a sensor-assay potency score (higher = more potent) of -0.732. Sequence TGTAGCTCCTTAATCTTCCTTA has a sensor-assay potency score (higher = more potent) of -0.0346. In the case of TTCTACAGCAGCATCGATTTGG, the sensor-assay potency score (higher = more potent) is reported as -0.442. With TATTTGTGTAATATTTGTCAAG the sensor-assay potency score (higher = more potent) was -1.1. TTTCACATCATCTTTGGGGAGG gave a sensor-assay potency score (higher = more potent) of -0.942. With TAGTCTTTTTCCATTTTCCTTT the sensor-assay potency score (higher = more potent) was -0.827. TTCTTGATCACGTTCATTGTGG gave a sensor-assay potency score (higher = more potent) of -0.0903. In the case of TAATTCTACAGCAGCATCGATT, the sensor-assay potency score (higher = more potent) is reported as -0.811. With TTTCCTTTCGTCGTAGCTGTAG the sensor-assay potency score (higher = more potent) was -0.397. Work on TTTCCTTTTCCTTTCGTCGTAG yielded a sensor-assay potency score (higher = more potent) of 0.328. TTCTTGTACTTATAAGTTGGGT gave a sensor-assay potency score (higher = more potent) of -0.728. Work on TTAATTCTACAGCAGCATCGAT yielded a sensor-assay potency score (higher = more potent) of -0.771.

Each sequence was assayed against MMP27 in the same assay as above. Conditions: shRNA.
Sequence TAGTTTATTATTCTGTAGGTGA has a sensor-assay potency score (higher = more potent) of -0.199. Work on TATTCTTTGTCTTAATGTCGTA yielded a sensor-assay potency score (higher = more potent) of -0.516. With TAATTCAAACTCAACATCCGTG the sensor-assay potency score (higher = more potent) was 0.0831. TTAATTCAAACTCAACATCCGT gave a sensor-assay potency score (higher = more potent) of -0.367. With TATTTCAAGAGAGTAGAACTGG the sensor-assay potency score (higher = more potent) was 0.764. With TTTCTTGTGGTCTTATCACAGA the sensor-assay potency score (higher = more potent) was -0.677. TAATTTGGGAACATCAAGGCTG gave a sensor-assay potency score (higher = more potent) of 0.912. With TTTGGGAACATCAAGGCTGTTT the sensor-assay potency score (higher = more potent) was -0.134. TTGTGGTCTTATCACAGACGGC showed a sensor-assay potency score (higher = more potent) of -1.63. ATTCTTTGTCTTAATGTCGTAT showed a sensor-assay potency score (higher = more potent) of -0.054. TAGGTTTTTCTTGTGGTCTTAT was tested, and the sensor-assay potency score (higher = more potent) was -0.201. Sequence AAGAACATTACTTCTCTGCGGA has a sensor-assay potency score (higher = more potent) of 0.732.

The sequences below were run against MMS22L in the same assay as above. Conditions: shRNA.
With TTTGAGATTGACAACACACGAT the sensor-assay potency score (higher = more potent) was 0.337. In the case of TTAAGTAGTTTATTCAACCAGT, the sensor-assay potency score (higher = more potent) is reported as -0.299. In the case of TTGAGATTGACAACACACGATA, the sensor-assay potency score (higher = more potent) is reported as -0.65. TTTTTTAACAACTTTTGCCAGA showed a sensor-assay potency score (higher = more potent) of -0.793. With TAATCCACCAACTAAAACCTAA the sensor-assay potency score (higher = more potent) was -0.962. Work on TTTATCGCAACAGCAAGTCTTC yielded a sensor-assay potency score (higher = more potent) of -0.217. With TTCTTCTAGAATGACACCCTGA the sensor-assay potency score (higher = more potent) was 0.182. TATATTTTAATACTTCACCAAG was tested, and the sensor-assay potency score (higher = more potent) was -1.14. Work on TTCTTGAACACCATCAATGTAT yielded a sensor-assay potency score (higher = more potent) of -0.0869. TAATCTTGTCAGTTTGACCAAC gave a sensor-assay potency score (higher = more potent) of -0.606. Work on TTGCTGACAACATAGGTGCAGG yielded a sensor-assay potency score (higher = more potent) of -1.03. TATCTTGCTACAACTTGAGGGC showed a sensor-assay potency score (higher = more potent) of -0.184.

From the OligoGym collection
Also: reference of the scale not given here.
